# Laboratory results as given in PubChem BioAssay (NCATS).
# Records with an inconclusive call do not appear. Entries that show only a call come without a potency. A number with no mark means an inactive call. Calls of active or inactive are those of the source. Calls come from the whole dose curve; as a rule, active = well fitted cell-killing curve with a large enough effect; inconclusive = small, poorly fitted or top-dose-only effect, or effect the other way; inactive = flat fitted curve, though single readings scatter.
# Experiments:
# Test in all cases: Primary qHTS to identify gynecologic anti-cancer compounds using libraries of approved drugs and bioactive compounds (AID 1345084); note: nearly all actives have a fitted effect of over 55% in size
# [1] = tested on: C33A; conditions: Gynecologic cancer cell panel viability, ATPlite luminescence, 48 h; series mostly up to 57.5 µM
# In short: (§1)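 48 h compound exposure at 37 C, 5% CO2; five-point qHTS. ATPlite luminescence readout of cell ATP.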
# [2] = tested on: CAOV3; conditions: Gynecologic cancer cell panel viability, ATPlite luminescence, 48 h; series mostly up to 57.5 µM
# In short: as §1
# [3] = tested on: CASKI; conditions: Gynecologic cancer cell panel viability, ATPlite luminescence, 48 h; series mostly up to 57.5 µM
# In short: as §1
# [4] = tested on: Es-2; conditions: Gynecologic cancer cell panel viability, ATPlite luminescence, 48 h; series mostly up to 57.5 µM
# In short: as §1
# [5] = tested on: HeLa; conditions: Gynecologic cancer cell panel viability, ATPlite luminescence, 48 h; series mostly up to 57.5 µM
# In short: as §1
# [6] = tested on: Hek293T; conditions: Gynecologic cancer cell panel viability, ATPlite luminescence, 48 h, control line for the selectivity index; series mostly up to 57.5 µM
# In short: as §1
# [7] = tested on: JEG-3; conditions: Gynecologic cancer cell panel viability, ATPlite luminescence, 48 h; series mostly up to 57.5 µM
# In short: as §1
# [8] = tested on: OV90; conditions: Gynecologic cancer cell panel viability, ATPlite luminescence, 48 h; series mostly up to 57.5 µM
# In short: as §1
# [9] = tested on: PA-1; conditions: Gynecologic cancer cell panel viability, ATPlite luminescence, 48 h; series mostly up to 57.5 µM
# In short: as §1
# Potency is the fitted concentration of half-maximal effect.
SMILES,Potency [1],Potency [2],Potency [3],Potency [4],Potency [5],Potency [6],Potency [7],Potency [8],Potency [9],"activity change, negative = cytotoxicity [1]","activity change, negative = cytotoxicity [2]","activity change, negative = cytotoxicity [3]","activity change, negative = cytotoxicity [4]","activity change, negative = cytotoxicity [5]","activity change, negative = cytotoxicity [6]","activity change, negative = cytotoxicity [7]","activity change, negative = cytotoxicity [8]","activity change, negative = cytotoxicity [9]"
C=C1C(=O)O[C@@H]2C[C@]3(C)[C@@H](CCC(C)O)[C@@H]3C[C@H]12 (stereo partly specified),inactive,inactive,inactive,inactive,inactive,inactive,inactive,inactive,inactive,–,–,–,–,–,–,–,–,–
O=S(=O)(NCc1ccccn1)c1ccc(Br)c2ccccc12,inactive,inactive,inactive,inactive,inactive,inactive,inactive,inactive,inactive,–,–,–,–,–,–,–,–,–
Cc1cc(C(=O)Nc2cc(Oc3ccc4nc(NC(=O)C5CC5)cn4n3)ccc2C)n(C)n1,inactive,inactive,inactive,inactive,inactive,inactive,inactive,inactive,inactive,–,–,–,–,–,–,–,–,–
C=C1/C(=C/C=C2\CCC[C@]3(C)[C@@H]([C@H](C)/C=C/[C@@H](C)C(C)C)CC[C@@H]23)C[C@@H](O)C[C@@H]1O,inactive,inactive,inactive,inactive,inactive,inactive,inactive,inactive,inactive,–,–,–,–,–,–,–,–,–
CN1CC[C@@H](c2c(O)cc(O)c3c(=O)cc(-c4ccc(C(F)(F)F)cc4Cl)oc23)[C@@H]1CO,inactive,inactive,inactive,inactive,inactive,inactive,inactive,inactive,inactive,–,–,–,–,–,–,–,–,–
Cc1ccc(C2(C(=O)N3CCC(n4nc(-c5ccccc5)oc4=O)CC3)CC2)cc1,inactive,inactive,inactive,inactive,inactive,inactive,inactive,inactive,inactive,–,–,–,–,–,–,–,–,–
CC1(C)CCC2(C(=O)OC3OC(COC4OC(CO)C(O)C(O)C4O)C(O)C(O)C3O)CCC3(C)C(=CCC4C5(C)CCC(OC6OCC(O)C(O)C6O)C(C)(C)C5CCC43C)C2C1O (stereo unspecified),–,–,–,–,–,–,–,–,–,-1.3% [at 11.6 µM],1.87% [at 11.6 µM],-6.34% [at 11.6 µM],5.34% [at 11.6 µM],20.6% [at 11.6 µM],-15.1% [at 11.6 µM],-7.3% [at 11.6 µM],-2.98% [at 11.6 µM],-14.1% [at 11.6 µM]
NS(=O)(=O)c1ccc(N2CCN(CC[C@@H]3OCCc4ccccc43)CC2)cc1,inactive,inactive,inactive,inactive,inactive,inactive,inactive,inactive,inactive,–,–,–,–,–,–,–,–,–
CN(C)CCOc1cc(NS(=O)(=O)c2c(Cl)cc(C(F)(F)F)cc2Cl)ccc1Cl,inactive,inactive,inactive,inactive,inactive,inactive,inactive,inactive,inactive,–,–,–,–,–,–,–,–,–
CCC[C@H](N[C@H]1CCc2cc(F)cc(F)c2C1)C(=O)Nc1cn(C(C)(C)CNCC(C)(C)C)cn1,inactive,inactive,inactive,inactive,inactive,inactive,inactive,inactive,inactive,–,–,–,–,–,–,–,–,–
C/C=C/C=C/c1cc2c(C=O)c(O)c(CC=C(C)C)cc2o1,inactive,inactive,inactive,inactive,inactive,inactive,inactive,inactive,inactive,–,–,–,–,–,–,–,–,–
CN(C)[C@@H]1CCc2[nH]c3ccc(NC(=O)c4ccc(F)cc4)cc3c2C1,inactive,inactive,inactive,inactive,inactive,inactive,inactive,inactive,inactive,–,–,–,–,–,–,–,–,–
CNCCN1CCC(c2cc(CN(C)C(=O)c3cccc(Oc4ccccc4)c3)ccn2)CC1,inactive,inactive,inactive,inactive,inactive,inactive,inactive,inactive,inactive,–,–,–,–,–,–,–,–,–
Cc1ccc(F)cc1S(=O)(=O)N[C@@H]1CCN(Cc2ccc(OC(C)C)cc2)C1,inactive,inactive,inactive,inactive,inactive,inactive,inactive,inactive,inactive,–,–,–,–,–,–,–,–,–
Nc1nc(OCc2cc(Br)cs2)c2[nH]cnc2n1,inactive,inactive,inactive,inactive,inactive,inactive,inactive,inactive,inactive,–,–,–,–,–,–,–,–,–
O=C(NCC1(c2nc(-c3ccccc3)cs2)CCOCC1)c1cccc(-c2noc(C(F)(F)F)n2)c1,inactive,inactive,inactive,inactive,inactive,inactive,inactive,inactive,inactive,–,–,–,–,–,–,–,–,–
CO[C@@H]1[C@H](O)CCC2(CO2)[C@H]1[C@@]1(C)O[C@@H]1CC=C(C)C (stereo partly specified),inactive,inactive,inactive,inactive,inactive,inactive,inactive,inactive,inactive,–,–,–,–,–,–,–,–,–
CCC(=O)N1CCOc2c(cc(-c3ccc(OC)c(OC)c3)cc2OC[C@H]2CCCN(C)C2)C1,inactive,inactive,inactive,inactive,inactive,inactive,inactive,inactive,inactive,–,–,–,–,–,–,–,–,–
O=C(NCC(=O)N1CCCC1)Nc1ccc2cnccc2c1,inactive,inactive,inactive,inactive,inactive,inactive,inactive,inactive,inactive,–,–,–,–,–,–,–,–,–
CC(CCC1(O)OC2CC3C4CC=C5C[C@@H](O[C@@H]6O[C@H](CO)[C@@H](O[C@@H]7O[C@@H](C)[C@H](O)[C@@H](O)[C@H]7O)[C@H](O)[C@H]6O[C@@H]6O[C@@H](C)[C@H](O)[C@@H](O)[C@H]6O)CC[C@]5(C)C4CC[C@]3(C)[C@@]2(O)[C@@H]1C)CO[C@@H]1O[C@H](CO)[C@@H](O)[C@H](O)[C@H]1O (stereo partly specified),–,1000 nM (active),–,–,–,–,–,–,–,-5.46% [at 11.6 µM],–,14.6% [at 11.6 µM],10.8% [at 11.6 µM],4.9% [at 11.6 µM],7.85% [at 11.6 µM],5.47% [at 11.6 µM],3.45% [at 11.6 µM],19.4% [at 11.6 µM]
COc1c(C(O)CC(C)C)ccc2c1C(=O)OCc1cc(C)cc(O)c1O2 (stereo unspecified),inactive,inactive,inactive,inactive,inactive,inactive,inactive,inactive,inactive,–,–,–,–,–,–,–,–,–
Cn1ncnc1[C@@H]1c2n[nH]c(=O)c3cc(F)cc(c23)N[C@H]1c1ccc(F)cc1,inactive,inactive,inactive,inactive,inactive,inactive,inactive,inactive,inactive,–,–,–,–,–,–,–,–,–
COc1ccc2nccc(C(=O)CC[C@@H]3CCN(CC#Cc4cc(F)cc(F)c4F)C[C@@H]3C(=O)O)c2c1,inactive,inactive,inactive,inactive,inactive,inactive,inactive,inactive,inactive,–,–,–,–,–,–,–,–,–
CC[C@H]1OC(=O)[C@H](C)[C@@H](O[C@H]2C[C@@](C)(OC)[C@@H](O)[C@H](C)O2)[C@H](C)[C@@H](O[C@H]2O[C@H](C)C[C@H](N(C)C)[C@H]2O)[C@](C)(O)C[C@@H](C)C(=O)[C@H](C)[C@@H](O)[C@]1(C)O,inactive,inactive,inactive,inactive,inactive,inactive,inactive,inactive,inactive,–,–,–,–,–,–,–,–,–
